Screening data deposited in PubChem BioAssay by National Center for Advancing Translational Sciences (NCATS).
HP1b binding inh: HP1-beta chromodomain-methylated histone interaction inhibition; P83916; AlphaScreen HP1-beta / biotin-H3K9me3 peptide binding; Potency, µM (doses to about 114 µM), without a hit: at the highest dose activity change, negative = inhibition, actives largely listed as inhibitors; 390,000 tested, 0.56% active; AID 540317; further: nearly all actives have a fitted effect of over 70% in size
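AlphaScreen: HP1-beta (50 nM) preformed 30 min with biotin-H3(1-18)K9me3 peptide (50 nM) in PBS pH 7.4, 0.01% Tween-20. Compound added for 30 min at RT, then streptavidin donor/nickel chelate acceptor beads (10 ug/mL) for 30 min.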
PLK1 PBD inh: blocks phosphopeptide binding to human PLK1 polo-box domain. P53350. 360,000 tested, 2.8% active. Plk1 PBD binding of FITC phosphopeptide, fluorescence polarization. Potency, µM, for inactives: max response, negative = inhibition, actives largely listed as inhibitors; further: series mostly up to about 57 µM; on the % scale 0 is the no-effect control and ±100 the full control effect; nearly all actives have a fitted effect of over 65% in size
Target sequence (P53350 whole entry, looked up, the tested form may be a part): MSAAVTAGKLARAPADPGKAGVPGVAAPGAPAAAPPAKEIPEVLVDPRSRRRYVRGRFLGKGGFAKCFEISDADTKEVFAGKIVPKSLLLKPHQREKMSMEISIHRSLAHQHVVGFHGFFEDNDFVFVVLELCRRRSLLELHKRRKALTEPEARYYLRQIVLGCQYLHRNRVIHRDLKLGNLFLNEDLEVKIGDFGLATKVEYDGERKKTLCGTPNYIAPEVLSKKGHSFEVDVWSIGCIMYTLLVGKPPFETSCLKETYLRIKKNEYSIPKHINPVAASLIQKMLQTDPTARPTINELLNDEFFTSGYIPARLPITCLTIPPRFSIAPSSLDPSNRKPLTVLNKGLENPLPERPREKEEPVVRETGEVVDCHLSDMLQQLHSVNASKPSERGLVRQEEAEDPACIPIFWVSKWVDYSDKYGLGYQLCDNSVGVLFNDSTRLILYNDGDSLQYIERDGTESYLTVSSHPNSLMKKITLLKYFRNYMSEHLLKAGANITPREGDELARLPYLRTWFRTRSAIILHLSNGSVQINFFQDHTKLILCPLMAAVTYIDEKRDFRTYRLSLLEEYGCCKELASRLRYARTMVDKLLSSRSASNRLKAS
BAZ2B block: BAZ2B (human) inhibition; Q9UIF8; AlphaScreen BAZ2B-H3K14Ac peptide displacement; Potency, µM (highest dose often 114 µM), inactives show top-dose activity change, negative = inhibition, actives largely listed as inhibitors; 360,000 tested, 4.4% active; further: on the % scale 0 is the no-effect control and ±100 the full control effect; nearly all actives have a fitted effect of over 60% in size
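BAZ2B (50 nM) with biotin-H3(5-23)K14Ac peptide (50 nM) in PBS pH 7.4, 0.01% Tween-20, preformed 30 min, then compound 30 min at room temperature; top concentration 110uM. AlphaScreen streptavidin donor/nickel chelate acceptor beads (10 ug/mL final), 20 min dark, signal read.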
VDR inh: blocks the human vitamin D receptor. AID 504847. Potency, µM, inactives show max response, negative = inhibition, usual class: inhibitors. VDR-SRC2-3 peptide fluorescence polarization, 2 h. 400,000 tested, 0.93% active; further: on the % scale 0 is the no-effect control and ±100 the full control effect
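The screen uses fluorescence polarization to detect compounds that interfere with recruitment of the SRC2-3 coactivator peptide to VDR; plates are read after 2 h at room temperature.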
G9a inh: blocks human histone lysine methyltransferase G9a. Q96KQ7. G9a H3K9 monomethylation, AlphaScreen, 2 h. Potency, µM (series often up to 102 µM), for inactives: top-dose activity, negative = inhibition, actives largely listed as inhibitors. 350,000 tested, 8.8% active. AID 504332; further: on the % scale 0 is the no-effect control and ±100 the full control effect; nearly all actives have a fitted effect of over 75% in size
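Signal arises when biotinylated H3K9 peptide, once monomethylated, bridges streptavidin donor and antibody-captured acceptor beads. Enzyme at 20 nM was preincubated 15 min with test compounds; peptide 500 nM and SAM 20 uM then reacted for 2 h.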
JMJD2A Tudor inh: blocks the human JMJD2A Tudor domain. O75164. AlphaScreen JMJD2A-Tudor / H3K4me3 peptide binding. Potency, µM (series often up to 114 µM), inactives show at the highest dose activity change, negative = inhibition, hits mostly inhibitors. 390,000 tested, 4.4% active. AID 504339; further: on the % scale 0 is the no-effect control and ±100 the full control effect; nearly all actives have a fitted effect of over 50% in size
Active calls of the source: *; ? = inconclusive; · = no result given; ! = a repeat was not active; [ ] = remark or other dose. Hits are enriched below; roughly 11% of the tested compounds scored in any of these assays. The call rests on the fitted dose curve; in most records, active means well fitted curve in the direction sought with a large enough effect; inconclusive means small, poorly fitted or top-dose-only effect, or another doubt; inactive means no such curve, though single readings can be large; an effect the other way counts as inactive or inconclusive. Potency means the concentration at half of the fitted maximal effect.

SMILES	HP1b binding inh	PLK1 PBD inh	BAZ2B block	VDR inh	G9a inh	JMJD2A Tudor inh
CC[N+]1=C(C)C(C)(C)c2cc(C)ccc21	-2%	?	45µM*	7%	?	-4%[11.4 µM]
Cc1cc(C2=NNC(=NC3CC3)SC2)c(C)n1-c1c(C)n(C)n(-c2ccccc2)c1=O	25%	3%	-11%	-3%	?	-6%
O=C(Nc1nnc(-c2cccs2)s1)C1CC1	16%	-19%	-4%	-12%	22µM*	-14%
COc1ccc(C2=Nn3c(nnc3-c3ccccc3OC)SC2)cc1OC	10%	-5%	-4%	-8%	24%	-10%
O=C(CCNC(=O)Cn1cnc2ccccc2c1=O)NCC1COc2ccccc2O1 (stereo unspecified)	?	3µM*	4%[57.1 µM]	-16%	6%	?
CCCn1c(CCc2ccccc2)nnc1SCC(=O)N1CCCC1	37%	-10%	-10%	4%	-33%[59 µM]	-20%
O=[N+]([O-])c1ccc(N=Nc2c(Cl)cc(O)cc2Cl)cc1	13µM*	?	8.9µM*	-22%	10µM*	11µM*
O=C(Nc1ccc(Cl)c(Cl)c1)c1ccccc1	61%	2%	11%	7%	-7%[2.33 µM]	18%
O=C(Nc1cccnc1)c1cccc(NC(=O)c2ccco2)c1	26%	-1%	5%	-2%	40µM*	-1%
Cn1c(CN2CCCC2)c(C#N)c2ccccc21	59%	-7%	-9%	-5%	?	-11%
O=C(/C=C/c1ccc(-c2ccccc2[N+](=O)[O-])o1)c1ccccc1	?	-14%	11µM*	-20%	32µM*	?
Cc1[nH]c(/C=C2/C(=O)Nc3ccc(S(=O)(=O)Cc4c(Cl)cccc4Cl)cc32)c(C)c1C(=O)N1CCCC1CN1CCCC1 (stereo unspecified)	·	·	·	28%	·	·
Cc1cccc(OCCCCCN2CCOCC2)c1	22%	2%	-2%	0%	18%[59 µM]	1%
CCOC(=O)c1c(CSc2ccccc2)n(C)c2ccc(O)c(CN3CCOCC3)c12	8%	-1%	35µM*	5%	40µM*	-34%
OCCN1CCN(CCOc2cccc(Cl)c2)CC1	26%	-3%	?	-8%	·	?
CC(O)CNCCCOc1cccc(Oc2ccccc2)c1 (stereo unspecified)	15%	-8%	28µM*	-15%	·	22µM*
CCOC(=O)c1c(/N=C/N(C)C)sc(C)c1C	28%	-11%	-18%	-9%	?	-16%
C#CCSc1nncn1C(=O)/C=C/c1ccccc1	17%	24µM*	12%[57.1 µM]	?	?	-10%
COc1ccc(C(=O)NC(=S)Nc2cccnc2)cc1Cl	6%	-7%	-3%	35%	50µM*	?
COc1ccc(-n2cc(CNCc3cnc4ccccn34)c(-c3cccc(F)c3)n2)cc1	-25%	-4%	45µM*	7%	·	-23%[11.4 µM]
Cc1ccc(/C=c2/sc3nnc(-c4ccccc4Cl)n3c2=O)o1	-35%	-22%	40µM*	-10%	11µM*	22µM*
CN(C)/C=N/c1c(C#N)cnn1-c1ccc(F)c(Cl)c1	·	·	·	15%	·	·
N#Cc1ccsc1NC(=O)C1CCCN1S(=O)(=O)c1cccs1 (stereo unspecified)	-16%	-10%	-4%	5%	7%	-22%
N#Cc1cccc2c1-c1ccccc1/C2=N/NC(N)=O	12%	-6%	-24%	6%	7%	-28%
O=C(CSc1ncn(-c2ccccc2)n1)Nc1nncs1	36%	-5%	-9%	-5%	?	-1%
SMILES	HP1b binding inh	PLK1 PBD inh	BAZ2B block	VDR inh	G9a inh	JMJD2A Tudor inh
CC(C(=O)O)n1c(-c2ccn[nH]2)n[nH]c1=S (stereo unspecified)	-9%	15µM*	-17%	?	?	-11%[11.4 µM]
CCOc1ccc(CC(=O)C2=C(N3CCOCC3)CC(C)(C)CC2=O)cc1OCC	28%	-18%	-24%	0%	25µM*	-19%
CCn1nc(NS(=O)(=O)c2ccccc2[N+](=O)[O-])c2cc3cccc(C)c3nc21	0%	?	?	-2%	?	?
CCCOc1ccc(CC(=O)NNC(=S)Nc2ccccc2)cc1Br	-10%	-13%	6%	8%	?	-25%
Cc1ccc(NC(=S)c2ccncc2)c(C)c1	52%	-4%	?	35µM*	79µM*	0%
OC[C@@H]1CN(Cc2ccccc2)C[C@H](n2cnc3c(Nc4ccccc4)ncnc32)O1	·	-12%	·	·	·	·
COc1ccc(-c2cc(=O)c3cc(F)ccc3[nH]2)cc1	21%	-1%	6%	0%	?	-13%
CCOc1ccc(C(=O)Nc2nnc(SCc3cc(=O)c4cc(C)ccc4[nH]3)s2)cc1	19%[57 µM]	·	0%	18%	-12%[59 µM]	-10%
OC(COc1ccc(Cl)cc1)CN1CCN(c2ccccn2)CC1 (stereo unspecified)	14%	3%	·	7%	·	-10%
Cc1ccc(Cn2ncc3c(NN)ncnc32)cc1	27%	4%	50µM*	1%	?	?
O=C(CSc1ccc(-c2ccco2)nn1)N1CCCCCC1	25%	-14%	?	9%	?	?
Nc1ccc(S(=O)(=O)Nc2nccs2)cc1N=Nc1ccccc1[N+](=O)[O-]	40µM*	30µM*	·	?	·	40µM*
CC1=CC(c2ccccc2)n2nc(N3C(=O)C4CC=CCC4C3=O)nc2N1 (stereo unspecified)	23%	-7%	-35%	10%	25µM*	-33%
CN(CCO)CCOCCOc1cccc2ccccc12	?	-12%	·	-7%	?	10µM*
C[N+](C)(C)CC(=O)N/N=C/c1c2ccccc2cc2ccccc12	42%	-18%	56µM*	-6%	35µM*	?
Cc1ccc(C(=O)c2cn(Cc3ccccc3C)c3nc(C)ccc3c2=O)cc1	29%	·	-3%	1%	-28%[59 µM]	-14%
CCOc1cc(/C=C2/N=C(C)C(C(=O)OC)=C2O)ccc1O	6%	39%	-10%	-16%	45µM*	-13%
